Assays:
Assay in all cases: PBM binding z-score (relative to random genomic background probes); higher = stronger binding; sequences stand for … in GC…GCGATTGACAGCGTAGAATGAAGG
[1] = system: FXR:RXRa (NR concentration 270 nM, RXRa partner concentration 90 nM)
Procedure, shortened: (§1)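 Scanned fluorescence from custom Agilent 4×180K protein-binding microarrays was regression-normalized. Binding z-scores use random background probes as reference. Ligand-free nuclear receptor dimers were incubated on the arrays for 1 h and detected with antibodies against each partner (one per run).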

[2] = system: LXRa:RXRa (NR concentration 270 nM, RXRa partner concentration 90 nM)
Procedure, shortened: as §1

[3] = system: LXRa homodimer (NR concentration 270 nM)
Procedure, shortened: as §1

[4] = system: LXRb:RXRa (NR concentration 270 nM, RXRa partner concentration 90 nM)
Procedure, shortened: as §1

[5] = system: LXRb homodimer (NR concentration 270 nM)
Procedure, shortened: as §1

[6] = system: PPARa:RXRa (NR concentration 270 nM, RXRa partner concentration 90 nM)
Procedure, shortened: as §1

[7] = system: PPARg:RXRa (NR concentration 180 nM, RXRa partner concentration 90 nM)
Procedure, shortened: as §1

[8] = system: PPARg:RXRa 270nM:90nM, anti-RXR (NR concentration 270 nM, RXRa partner concentration 90 nM)
Procedure, shortened: as §1

[9] = system: PPARg:RXRa 30nM:10nM, anti-RXR (NR concentration 30 nM, RXRa partner concentration 10 nM)
Procedure, shortened: as §1

[10] = system: PPARg:RXRa 90nM:30nM, anti-RXR (NR concentration 90 nM, RXRa partner concentration 30 nM)
Procedure, shortened: as §1

Sequence | PBM binding z-score [1] | PBM binding z-score [2] | PBM binding z-score [3] | PBM binding z-score [4] | PBM binding z-score [5] | PBM binding z-score [6] | PBM binding z-score [7] | PBM binding z-score [8] | PBM binding z-score [9] | PBM binding z-score [10]
ACTATTAGTTGAGACGAGGGCAACCGATAGGTTG | 0.538 | 0.128 | 0.022 | 0.22 | 0.0471 | 0.636 | 0.774 | 0.555 | 0.376 | 0.316
GATACAGGGTCGAGGCCAGAGTACGCGTATTGAT | 0.882 | 0.531 | -0.581 | 0.3 | -1.21 | 1.99 | 1.21 | 0.874 | 0.198 | 0.515
CCTACTGGCCCAAAGGTCATTGATTCCAATGCTC | 4.8 | 5.12 | 4.37 | 4.8 | 1.23 | 5.27 | 7.37 | 7.17 | 5.9 | 7.85
GCTCGGAGGACAAGTTCAGAGCTTTGTCCGTAGA | 0.263 | 0.115 | -0.227 | 0.0203 | -0.625 | 0.311 | -0.94 | -0.31 | -1.15 | -0.738
TCGAGTAGGTTAGTCGGGGGATTCAGCCAACATA | 0.552 | 0.506 | -0.00348 | 2.06 | 6.46 | 1.13 | 0.0949 | 1.49 | 1.26 | 1.28
TAGCCTAGGTCAGATCGGGCCAGTATCCGCTATA | 2 | 1.05 | -0.375 | 0.765 | -0.472 | 1.69 | 0.405 | 0.707 | -0.351 | -0.0749
ATATGTAGGTTACATCCGGGTCACTCAGGCTATG | 2.08 | 3.86 | 1.09 | 2.75 | 0.682 | 4.31 | 6.07 | 5.17 | 2.68 | 4.31
CTACCATGGTGAACAAGGTCGTTGATTACTATTC | 0.251 | 0.452 | 0.165 | 1.23 | -0.219 | 1.07 | 0.161 | 0.378 | -0.000193 | 0.175
CAAACTAGGGCACAGAGGTCAAAGTCCGTGCGTA | 5.59 | 5.41 | 5.74 | 4.88 | 1.2 | 5.71 | 7.92 | 6.9 | 4.71 | 6.59
CCATACAGGTGAGAAGGTAACTCAGCCTCGATTA | 0.317 | 0.251 | 0.308 | 0.309 | -0.0623 | 1.01 | 1.03 | 1.68 | 0.288 | 1.26
CGTCAAAGTTCAACTAAGGTAACGTAGAGCACGC | 7.03 | 5.95 | 4.18 | 4.04 | 1.71 | 5.1 | 5.31 | 5.6 | 2.54 | 4.47
TAGCCGAGGTCATGGGCCAGTATACCACGCGAAC | 7.63 | 5.96 | 0.925 | 4.99 | 0.79 | 6.28 | 7.45 | 7.21 | 3.43 | 5.67
CCGACTGGGGCAGAAAGGTTACCATGCCATCCGG | 0.204 | 0.517 | -0.401 | 0.479 | -1.31 | 2.23 | 1.6 | 2.65 | 0.457 | 1.82
ACAGACACGTGAGTGAAGGTAACTCAGCTGGACG | -0.234 | -0.154 | -0.292 | -0.456 | -0.355 | -0.342 | 0.663 | -0.357 | -0.193 | -0.63
TTACCAAGGTGAAATGTCGTTGATGCACGCCTTG | 0.891 | 0.622 | -0.432 | 0.388 | -0.436 | 2.35 | 2.41 | 3.4 | 1.94 | 3.36
CGTCCAAGGTCATAGGAGGTCAGTGACGACAGAT | 7.82 | 7.6 | 4.84 | 6.12 | 0.978 | 6.02 | 5.6 | 5.9 | 2.05 | 4.62
CCTACTGGACCAAAGGTCATTGATTCCAATGCTC | 4.9 | 5.68 | 5.86 | 5.23 | 2.31 | 6.24 | 10.5 | 9.96 | 10.5 | 10.8
TCGCGTAGGTTAGTCGGGGCATTCAGCCAACATA | 0.0922 | -0.043 | -0.337 | 0.83 | -0.797 | 0.69 | -0.444 | 0.614 | 0.929 | 0.992
ATACAAAGGTGATCGTGAGGTCGTTGATACTAAC | 2.64 | 2.6 | 0.941 | 1.91 | 0.00532 | 2.76 | 1.87 | 1.95 | 0.554 | 1.27
AGTCAAAGTTCAGGACGAGGCAACGTAAAGCACG | 3.7 | 3.55 | 1.2 | 1.5 | -0.0334 | 3.22 | 4.51 | 4.56 | 1.57 | 3.42
ATCTCTAGGTACAGATAGTTCAGTGAATGCAAAT | 0.079 | 0.141 | 0.396 | 0.242 | 0.548 | 0.12 | 0.349 | 0.108 | 0.29 | 0.33
CAAACTAGGTCAACGGAAGGTCAAAGTCCGCATG | 6.1 | 5.99 | 5.99 | 5.09 | 1.55 | 5.74 | 9.03 | 7.24 | 5.66 | 7.49
ATATGTAGGTTCTCGGGTCATTCAGTTTGCGCAT | 2.58 | 2.33 | 1.35 | 2.78 | 0.765 | 3.89 | 3.39 | 3.71 | 1.14 | 2.94
CTCGAAAGGTCGTGCTCAGGTGAGTCTACCAAAC | 4.93 | 3.85 | 0.251 | 3 | 0.082 | 4.65 | 2.04 | 3.85 | 0.42 | 2.48

Sequence | PBM binding z-score [1] | PBM binding z-score [2] | PBM binding z-score [3] | PBM binding z-score [4] | PBM binding z-score [5] | PBM binding z-score [6] | PBM binding z-score [7] | PBM binding z-score [8] | PBM binding z-score [9] | PBM binding z-score [10]
ATCGAAAGGTCGGGGTGAGTATAGAGAAAGGGAA | 3.39 | 3.1 | 0.378 | 3.56 | 1.97 | 4.39 | 2.87 | 2.83 | 1.07 | 2.04
ATCTCTAGGTAAGACTCAGTTGAGTGAAGAACGC | 0.19 | 0.256 | -0.143 | 0.303 | 0.234 | -0.0553 | 0.0512 | 0.121 | -0.116 | -0.195
TAGACTAGGTCAGATCGGGCCAGTATACGCTATA | 1.54 | 0.872 | -0.254 | 0.626 | 0.289 | 2.47 | 3.05 | 2.82 | 1.07 | 2.03
TTCCCAAGGTGAAAGGTCGTTGATGCACGCCTTG | 3.69 | 3.79 | 0.848 | 2.97 | -0.253 | 5.44 | 7.9 | 7.35 | 6.2 | 7.54
TCATGTAGATCAACAGGAGGTTAAGAAAGATCGA | 0.191 | 1.12 | 0.0437 | 0.814 | -0.691 | 1.38 | 0.396 | 1.35 | 2.65 | 1.97
CCTGCTAGGTCATGGTCAACTAATCTACAGTATG | 3.72 | 2.85 | 0.245 | 1.98 | -0.184 | 3.72 | 2.81 | 3.17 | 0.82 | 1.92
CATACATGGTCAGCTAGGCCAGAGTAGGGACGGC | -0.504 | -0.26 | -0.736 | -0.962 | -0.25 | -1.12 | 0.342 | -0.789 | -0.741 | -0.753
ACTATTAGTTGAGACGAGGGCAGCCGATAGGTTG | 0.474 | -0.24 | -0.315 | -0.195 | 0.184 | -0.0872 | 0.689 | -0.013 | 0.136 | -0.0374
AGTCAAAGTTCATCTAGGTAACGTACGATATGCT | 6.96 | 6.13 | 5.65 | 3.91 | 1.59 | 5.05 | 6.7 | 6.46 | 3.66 | 5.86
TCTTGTAGATCAATAGAGGTTAACAAAGTGCGCT | 0.932 | 4.21 | 0.47 | 2.29 | 0.171 | 2.18 | 0.373 | 1.66 | 2.57 | 2
CCAGACAGGTTAAAGGTAACTCAGTCTGGTACGC | 1.95 | 1.84 | 0.195 | 1.63 | -0.137 | 3.7 | 4.55 | 4.78 | 3.23 | 5.29
TCTCGGAGGACACGAAGGTCTGAGCTTTCCAGAG | -0.23 | -0.358 | -1.07 | -0.541 | -1.44 | 0.131 | -0.309 | 0.641 | 1.91 | 1.38
CCGACTGGGGCAAAGGTTACCAAACTCAGTACGA | 1.54 | 1.78 | 0.0328 | 2.27 | -1.29 | 5.64 | 10.5 | 9.36 | 9.35 | 10.6
CAAACTAGGTCCCCGGAAGGTCAAAGTCCGCATG | 2.38 | 3.13 | 2.88 | 2.9 | 0.475 | 3.7 | 2.01 | 2.86 | 0.494 | 1.63
ATATGTAGGTTACATCCGGGTCATTAAGGCTATG | 2.39 | 4.11 | 1.5 | 3.09 | 0.566 | 4.35 | 6.02 | 5.08 | 2.66 | 4.28
TCTAGTAGATCAAGCAGGTTAAGAAAGCCTGAGT | -0.193 | -0.025 | -0.279 | 0.194 | -0.909 | 0.517 | -0.406 | 1.3 | 2.82 | 1.92
AGAATGAGGTTATACGTAGATCGGGGAAGAAAGT | 2.27 | 2 | 0.119 | 1.96 | 0.366 | 3.29 | 1.84 | 2.15 | 0.629 | 1.49
GGAACGAGGGCAAGTTGAAAGCAGAGTTTGATGG | 0.833 | 0.231 | -0.173 | 0.237 | -0.789 | 1.94 | 1.02 | 1.12 | 0.000931 | 0.87
CAGCCTAGGTCAAGGCCAGTATAGGAGGAACGTT | 3.62 | 2.26 | -0.0783 | 1.7 | -0.501 | 3.45 | 2.15 | 2.23 | 0.352 | 1.18
CCTACTGGGCCATCTGGTCATTGATATCAACGTT | -0.161 | -0.364 | -0.126 | -0.0941 | -0.192 | 0.878 | 1.09 | 2.19 | 0.303 | 1.69
AGTCAAAGTTCATCTAGGTAAGGTAAGATATGCT | 6.12 | 6.16 | 5.26 | 4.05 | 1.73 | 5.02 | 6.22 | 6.34 | 3.3 | 5.66
CCTCGGAGGACAGAAGGTCCGAGCTGTCCGCTTT | -0.475 | -0.736 | -0.887 | -1.15 | -0.992 | -1.11 | -0.956 | -1.22 | -1.48 | -1.44
CCTACTGGGCCATTCAGATGTCATTGATCATATG | -0.368 | -0.638 | -0.391 | -0.292 | -0.418 | 0.25 | 0.6 | 0.494 | 0.00113 | 0.0703
CCTACTGGGCCAAAGGTCATTGAATCCAATGCTC | 4.76 | 5.09 | 3.62 | 4.91 | 0.849 | 6.45 | 11.2 | 9.74 | 10.1 | 10.8
